Reference: PubChem BioAssay AID504834 (National Center for Advancing Translational Sciences (NCATS), 2011)
Screen size: about 320,000 compounds; about 22,000 (6.9%) were called active. A call without a number means that no potency is given here. Not shown: some 27% with an inconclusive outcome. Many of the other results were omitted from the sample, so actives are more common in it than they were. Unmarked numbers belong to inactive results. Calls come from the whole dose curve; as a rule, active = well fitted inhibition curve with a large enough effect; inconclusive = small, poorly fitted or top-dose-only effect, or another doubt; inactive = no such curve, though single readings can be large or run the other way.

assay: Primary qHTS for delayed death inhibitors of the malarial parasite plastid, 96 hour incubation; conditions: P. falciparum luciferase reporter growth; series mostly up to 28.7 µM
Summary of the method: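 Compounds incubated with erythrocytes infected by luciferase-expressing P. falciparum (2% hematocrit, 0.05% parasitemia final) for 96 hours, 37 C in 5% CO2. Growth inhibition scored as decreased luciferase luminescence.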
Potency is the fitted concentration of half-maximal effect.

Row | Structure (SMILES) | Potency | activity change, negative = inhibition
1 | O=C(NCCc1csc(-c2ccccc2)n1)c1ccccc1F | inactive | 
2 | Cc1ccc(S(=O)(=O)N2CCC(Oc3ccc(-n4cnnn4)cc3)CC2)cc1 | inactive | 
3 | COc1ccc(-c2sc3ccc(OC)cc3c2C#Cc2ccccn2)cc1 | 2.33 µM (active) | 
4 | CC(C)C(NC(=O)C1CCC(C(C)(C)C)CC1)C(=O)NCCCN1CCCCC1 (stereo not drawn) | 13.1 µM (active) | 
5 | COc1ccc(-c2nnc(SCC(=O)c3cccs3)o2)c(OC)c1 | inactive | 
6 | Cc1cccc(C(=O)NCc2nnc(SC(C)C(=O)Nc3nnc(C)s3)n2C)c1 (stereo not drawn) | inactive | 
7 | CCOc1ccc(S(=O)(=O)N2CCCC(C(=O)N3CCC(C(N)=O)CC3)C2)cc1Cl (stereo not drawn) | inactive | 
8 | CC(C)c1ccc(S(=O)(=O)N2CCC3(CC2)OCCO3)cc1 | inactive | 
9 | CC(C)=CC(=O)Nc1nnc(-c2ccc(F)cc2)s1 | inactive | 
10 | CCCc1cc(=O)[nH]c(SCC(=O)Nc2sc3c(c2C#N)CCCC3)n1 | inactive | 
11 | O=C(Nc1ccccc1)c1ccc2c(c1)OCCCO2 | inactive | 
12 | CCCCNC(=O)c1onc(CSc2cccc(OC)c2)c1C(=O)O | inactive | 
13 | O=C(C(=O)N1CCc2ccccc2C1)N1CCc2ccccc2C1 | inactive | 
14 | COc1nc(OC)nc(N(C)CCO)n1 | inactive | 
15 | Cc1ccc(OCC(=O)Nc2ccc(C(=O)O)cc2NC(=O)COc2ccc(C)c(C)c2)cc1C | inactive | 
16 | Cc1cccn2c(=O)c(/C=C(\C#N)C(N)=O)c(N3CCCCCC3)nc12 | inactive | 
17 | O=C1CC(N2CCN(C(c3ccccc3)c3ccccc3)CC2)C(=O)N1 (stereo not drawn) | inactive | 
18 | Cc1c2cnn(-c3ccccc3)c(=O)c2c(C)n1CCCC(=O)N1CCN(C)CC1 | 13.1 µM (active) | 
19 | Cc1ccc(N2CC(C(=O)NCCS(=O)(=O)N3CCN(c4ccccc4)CC3)CC2=O)cc1 (stereo not drawn) | inactive | 
20 | Cc1ccc(CNC(=O)CCN2C(=O)[C@@H]3Cc4ccccc4CN3C2=O)cc1 | inactive | 
21 | O=C(NCc1ccc2c(c1)OCO2)c1sccc1Br | inactive | 
22 | O=C(Nc1ccc(OCC(=O)N2CCOCC2)cc1)c1cc(F)c(F)cc1Cl | inactive | 
23 | N#Cc1c(-c2ccccc2)c(-c2ccccc2)n[nH]c1=O | inactive | 
24 | CNC1(c2nnnn2-c2c(C)cccc2C)CCOC(C)(C)C1 (stereo not drawn) | inactive | 
25 | COc1ccc(C(CNCC(=O)Nc2ccccc2F)N(C)C)cc1 (stereo not drawn) | inactive | 
26 | COc1ccc(OCCCC(=O)NCCc2ccccc2)cc1 | inactive | 

Row | Structure (SMILES) | Potency | activity change, negative = inhibition
27 | CCOC(=O)c1ccc(NC(=O)CNC(=O)c2ccco2)cc1 | inactive | 
28 | CC(C)(C)OC(=O)NNc1c2ccccc2nc2ccccc12 | inactive | 
29 | COc1ccc(-c2cn3cccnc3n2)cc1 |  | -27.3% [at 5.75 µM]
30 | CCOC(=O)CC1(NC(=O)c2cc(COc3cncc(Cl)c3)on2)CCCCC1 | inactive | 
31 | COc1ccc(SC[C@H](Cc2ccccc2)N2CCN(CCc3ccccc3)CCC2=O)cc1 | 4.65 µM (active) | 
32 | Cc1nc2cccnc2nc1C | inactive | 
33 | O=C(NC1CC1)c1cccc(Br)c1 | inactive | 
34 | COc1ccc(C2(C)ON(c3ccccc3C(F)(F)F)C2=O)cc1 (stereo not drawn) | 2.62 µM (active) | 
35 | CCOCCCNC(=O)c1c[nH]c2cc(C)ccc2c1=O | inactive | 
36 | O=C(CNS(=O)(=O)c1ccccc1)N1CCN(C(=O)c2ccco2)CC1 | inactive | 
37 | CCOC(=O)[C@@H]1[C@H]2COc3ccc(Br)cc3[C@H]2N2C(=O)N(c3ccc(Cl)cc3)C(=O)[C@@]12C | 11.7 µM (active) | 
38 | O=C(c1c(F)cccc1Cl)N1CCN(c2ccccn2)CC1 | inactive | 
39 | CCC(C(=O)OCCN(CC)CC)c1ccccc1 (stereo not drawn) | inactive | 
40 | O=C(COC(=O)Cn1cnc2ccccc2c1=O)NCc1ccccc1Cl | inactive | 
41 | CCOC(=O)C1CCN(c2ncnc3c2c(-c2ccccc2)cn3-c2ccc(C)cc2)CC1 | inactive | 
42 | COc1cc(C(=O)N2CCN(C)CC2)cc(OC)c1OC | inactive | 
43 | Cc1c(C(N)=O)sc2ncn(CCOc3ccccc3)c(=O)c12 | inactive | 
44 | CC(C)(C)n1ncc2c(=O)n(Cc3c(Cl)cccc3Br)cnc21 | inactive | 
45 | CCOc1ccc(-c2cc(C)[n+](CCN(CC)CC)c(-c3ccc(OCC)cc3)c2)cc1 | 0.37 µM (active) | 
46 | CCCc1c(C(=O)O)cnn1-c1ccc(Cl)cc1 | inactive | 
47 | COc1ccc(N2CCN(Cc3cc(=O)oc4ccc5ccccc5c34)CC2)cc1 | inactive | 
48 | CCCCCCC(=O)Nc1nc(C)c(-c2csc(Nc3cccc(OC)c3)n2)s1 | 7.38 µM (active) | 
49 | FC(F)(F)Oc1ccc(-c2cn3cccnc3n2)cc1 | inactive | 
50 | COc1cccc(NC(=O)[C@H](Cc2c[nH]c3ccccc23)NC(=O)[C@@H]2Cc3ccccc3CN2)c1 | 11.7 µM (active) | 
51 | O=C(NCc1cccc(Cl)c1)C1=CC=CN2CCS(=O)(=O)N=C12 | inactive | 
52 | O=C(NC(=S)Nc1ccc(Cl)cc1Cl)C1CC1 | inactive | 

Row | Structure (SMILES) | Potency | activity change, negative = inhibition
53 | CN(C(=O)COC(=O)c1cc(-c2ccco2)nc2ccccc12)C1CCS(=O)(=O)C1 (stereo not drawn) | inactive | 
54 | CN(NC(=O)c1ccccc1)c1nc2ccccc2nc1C(F)(F)F | inactive | 
55 | Nc1ccc(C(=O)Nc2ccccc2N)cc1 | inactive | 
56 | CCN(CC)c1ccc(S(=O)(=O)N2CCCCC2)cc1NC(=O)C1=COCCO1 | 10.4 µM (active) | 
57 | O=C(/C=C/c1cccc(F)c1)NC1CC1 | inactive | 
58 | Cc1ccc(NS(=O)(=O)c2cn(C)c(=O)n(C)c2=O)c(C)c1 | inactive | 
59 | O=C(NCCCN1CCOCC1)c1cnn2c(-c3ccccc3)cc(-c3ccccc3)nc12 | 9.28 µM (active) | 
60 | COC(=O)c1c(NC(=O)CN2CCN(S(=O)(=O)c3ccccc3[N+](=O)[O-])CC2)sc2c1CCC(C)C2 (stereo not drawn) | 9.28 µM (active) | 
61 | COc1ccc(CNC(=O)COc2ccccc2C(=O)c2cnn(-c3ccccc3)c2)cc1OC | inactive | 
62 | COc1ccc(CCNC(=O)c2cnc(Cl)c(Cl)c2)cc1 | inactive | 
63 | CCC1CCCCN1C(=S)Nc1ccc(C(C)=O)cc1 (stereo not drawn) | inactive | 
64 | COc1ccccc1C(CNC(=O)c1cccc(NS(=O)(=O)c2ccc(Br)cc2)c1)N(C)C (stereo not drawn) | 6.57 µM (active) | 
65 | C(=C\c1ccccc1)/CSc1nnc(-c2cccnc2)n1Cc1ccco1 | 10.4 µM (active) | 
66 | CCC(C)C(NC(=O)C1CCC(=O)N1C(=O)OCc1ccccc1)C(=O)NC(C(=O)N1CCCC1C(N)=O)C(C)CC (stereo not drawn) | inactive | 
67 | CCCc1nn(C)c2c(=O)[nH]c(-c3cc(S(N)(=O)=O)ccc3OCC)nc12 | inactive | 
68 | O=C(C1=C[C@H](c2ccc(C(F)(F)F)cc2)C[C@H](OCc2ccc(CO)cc2)O1)N1CCN(Cc2ccccc2)CC1 | 13.1 µM (active) | 
69 | O=C(O)c1ccccc1CSc1nc2ccccc2s1 | inactive | 
70 | O=C(Nc1ccccn1)C1CCN(S(=O)(=O)c2ccccc2)CC1 | inactive | 
71 | CN1C(C(=O)NCc2ccco2)CC2Cn3c(nc4ccccc43)C21 (stereo not drawn) | inactive | 
72 | CN(C(=O)COc1ccccc1)c1nnc(-c2ccncc2)s1 | 4.15 µM (active) | 
73 | CC1(C)CC(=O)CC2(C1)NCC(c1ccccc1Cl)c1c2[nH]c2ccccc12 (stereo not drawn) | 9.28 µM (active) | 
74 | NC(=O)c1cc(-c2cccnc2)nc2ccc(Br)cc12 | inactive | 
75 | CCn1c(=O)c(=O)n(CC)c2cc(S(=O)(=O)N3CCc4ccccc43)ccc21 | 13.1 µM (active) | 
76 | CCOC(=O)C1CCN(Cc2nnc(-c3cccc(Br)c3)o2)CC1 | inactive | 
77 | CC(=O)Nc1ccc(C(=O)N(C2=NC(C)CS2)c2ccc(Cl)cc2)cc1 (stereo not drawn) | inactive | 
78 | CCN1C(=O)c2cccc3c(S(=O)(=O)Nc4ccccc4O)ccc1c23 | inactive | 

Row | Structure (SMILES) | Potency | activity change, negative = inhibition
79 | CN(c1ccc(OCC(=O)O)cc1)S(=O)(=O)c1ccc2ccccc2c1 | inactive | 
80 | COc1ccc(CNC(=O)C(=O)N2CCC3(CC2)OCCN3S(=O)(=O)c2ccc(C)cc2)cc1 | inactive | 
81 | CC(NC(=O)c1cc2cc(Cl)ccc2oc1=N)c1ccccc1 (stereo not drawn) | inactive | 
82 | CCS(=O)(=O)N1Cc2ccccc2CC1C(=O)Nc1ccc(OC)cc1OC (stereo not drawn) | inactive | 
83 | O=C(NCCc1c[nH]c2ccccc12)c1cc2ccccc2oc1=O | inactive | 
84 | COc1ccc(NS(=O)(=O)c2ccc3oc(SCC(N)=O)nc3c2)cc1 | inactive | 
85 | CCc1c(C)nc2cc(C)[nH]n2c1=O | 3.7 µM (active) | 
86 | COc1ccc(N2CCC(N3CCN(C)C(CCO)C3)CC2)cc1 (stereo not drawn) | 14.7 µM (active) | 
87 | Cc1nc(Cl)cc(N/N=C/c2ccccc2)n1 | inactive | 
88 | Cc1ccc(O)c(/C=N/NC(=O)COc2ccc3c(C)cc(=O)oc3c2)c1 | 10.4 µM (active) | 
89 | COc1cc(-c2nnc(NC(=O)C3=COCCO3)o2)cc(OC)c1OC | inactive | 
90 | Cc1ccc(S(=O)(=O)NCC(=O)N(CC(=O)NCC2CCCO2)c2cccc(F)c2)cc1 (stereo not drawn) | inactive | 
91 | COc1ccc(Nc2nc(Cl)nc(NCc3ccco3)n2)cc1 | inactive | 
92 | Cc1ccc(F)cc1S(=O)(=O)Nc1cccc(C(=O)N2CCCC(C(N)=O)C2)c1 (stereo not drawn) | inactive | 
93 | Cc1c(Cl)cccc1NC(=O)CCC(=O)N/N=C/c1ccco1 | inactive | 
94 | Cc1ccc(-n2c(-c3ccc(Cl)cc3)n[nH]c2=S)cc1 | inactive | 
95 | COc1cc(CC(=O)N2CCC(n3nccc3NC(=O)C3CC3)CC2)cc(OC)c1OC | inactive | 
96 | O=C(CN1CCN(Cc2ccccc2)CC1)NC(c1ccccc1)c1ccccc1 | 14.7 µM (active) | 
97 | CCCOC(=O)c1[nH]c2c(c1C)C(=O)CC(c1cccs1)C2 (stereo not drawn) | 9.28 µM (active) | 
98 | CC(=O)N1CC(=O)N(CC(=O)Nc2ccc(Br)cc2)C1=S | inactive | 
99 | COC(=O)c1c(NC(=O)CCN2CCOCC2)sc2c1CCCC2 | inactive | 
100 | COc1ccc(CCNc2nc(-c3cccc(NC(C)=O)c3)cs2)cc1OC | inactive | 
101 | CCN(C(=O)COC(=O)c1sccc1C)c1c(N)n(Cc2ccccc2)c(=O)[nH]c1=O | inactive | 
102 | O=S(=O)(Nc1ccccc1Br)c1cccs1 | inactive | 
103 | CC(=O)NC(Cc1c[nH]c2ccccc12)C(=O)NCCc1ccccc1 (stereo not drawn) | inactive | 
